# Data: PubChem BioAssay AID1159580 (chemical genetic matrix, 2015)
# Out of some 5,500 compounds screened, about 2,000 (36%) were called active. About 18% were inconclusive and are not listed. Cut-off read from the data, not from the text of the source: active = normalized growth mostly below about 0.91 (no sharp cut-off); inconclusive = no clear call, values can overlap the other calls; inactive = mostly above about 0.92. The list shows a part of the results.
# Experiment: chemical genetic growth profiling, strain panel (AID 1159580);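 note: tested at 20 µM; growth read once vehicle control cultures reached saturation at 30 °C; 1 = growth at the plate median or of vehicle wells; lower values mean less growth of the strain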
# Conditions: S. cerevisiae deletion strains, growth OD
# [1] = locus YAR019C, strain CDC15, active compounds read low
# [2] = locus YBL105C, strain PKC1, active compounds read low
# [3] = locus YBR135W, strain CKS1, active compounds read low
# [4] = locus YBR136W, strain MEC1, active compounds read low
# [5] = locus YBR160W, strain CDC28, active compounds read low
# [6] = locus YDL017W, strain CDC7, active compounds read low
# [7] = locus YDL028C, strain MPS1, active compounds read low
# [8] = locus YDL101C, strain DUN1, active compounds read low
# [9] = locus YDL108W, strain KIN28, active compounds read low
# [10] = locus YDL132W, strain cdc53, active compounds read low
# [11] = locus YDL214C, strain PRR2, active compounds read low
# [12] = locus YDR052C, strain DBF4, active compounds read low
# [13] = locus YDR054C, strain cdc34, active compounds read low
# [14] = locus YDR226W, strain ADK1, active compounds read low
# [15] = locus YDR477W, strain SNF1, active compounds read low
# [16] = locus YER123W, strain YCK3, active compounds read low
# [17] = locus YER133W, strain GLC7, active compounds read low
# [18] = locus YFL009W, strain cdc4, active compounds read low
# [19] = locus YFL029C, strain CAK1, active compounds read low
# [20] = locus YFR003C, strain YPI1, active compounds read low
# [21] = locus YFR019W, strain FAB1, active compounds read low
# [22] = locus YGR040W, strain KSS1, active compounds read low
# [23] = locus YGR052W, strain FMP48, active compounds read low
# [24] = locus YGR092W, strain DBF2, active compounds read low
# [25] = locus YHR030C, strain SLT2, active compounds read low
# [26] = locus YHR079C, strain IRE1, active compounds read low
# [27] = locus YHR082C, strain KSP1, active compounds read low
# [28] = locus YHR205W, strain SCH9, active compounds read low
# [29] = locus YIL147C, strain SLN1, active compounds read low
# [30] = locus YJL095W, strain BCK1, active compounds read low
# [31] = locus YJL128C, strain PBS2, active compounds read low
# [32] = locus YJL157C, strain FAR1, active compounds read low
# [33] = locus YJR016C, strain ILV3, active compounds read low
# [34] = locus YJR066W, strain TOR1 (second series), active compounds read low
# [35] = locus YJR066W, strain TOR1, active compounds read low
# [36] = locus YKL048C, strain ELM1, active compounds read low
# [37] = locus YKL067W, strain YNK1, active compounds read low
# [38] = locus YKL101W, strain HSL1, active compounds read low
# [39] = locus YKL193C, strain SDS22, active compounds read low
# [40] = locus YKL203C, strain TOR2, active compounds read low
# [41] = locus YLR113W, strain HOG1, active compounds read low
# [42] = locus YLR133W, strain CKI1, active compounds read low
# [43] = locus YLR403W, strain SFP1, active compounds read low
# [44] = locus YML070W, strain DAK1, active compounds read low
# [45] = locus YMR001C, strain CDC5, active compounds read low
# [46] = locus YMR205C, strain PFK2 (second series), active compounds read low
# [47] = locus YMR277W, strain FCP1, active compounds read low
# [48] = locus YNL006W, strain LST8, active compounds read low
# [49] = locus YNL020C, strain ARK1, active compounds read low
# [50] = locus YNL161W, strain CBK1, active compounds read low
# [51] = locus YNL183C, strain NPR1, active compounds read low
# [52] = locus YNL207W, strain RIO2, active compounds read low
# [53] = locus YNL222W, strain SSU72, active compounds read low
# [54] = locus YNL307C, strain MCK1 (second series), active compounds read low
# [55] = locus YOL078W, strain AVO1, active compounds read low
# [56] = locus YOL136C, strain PFK27, active compounds read low
# [57] = locus YOR061W, strain CKA2, active compounds read low
# [58] = locus YOR119C, strain RIO1, active compounds read low
# [59] = locus YOR231W, strain MKK1, active compounds read low
# [60] = locus YOR329C, strain SCD5, active compounds read low
# [61] = locus YPL031C, strain PHO85, active compounds read low
# [62] = locus YPL153C, strain RAD53, active compounds read low
# [63] = locus YPL204W, strain HRR25, active compounds read low
# [64] = locus YPL209C, strain IPL1, active compounds read low
# [65] = locus YPL256C, strain CLN2, active compounds read low
# [66] = locus YPR025C, strain CCL1, active compounds read low
# [67] = locus YPR111W, strain DBF20, active compounds read low
# [68] = strain NNK1, active compounds read low
# [69] = strain TSCII, active compounds read low
smiles,measurement,setting,value
CC1C/C(=N/Nc2ccc(Br)cc2)c2cc(Cl)ccc2S1(=O)=O (stereo not given),normalized growth,[1],1.01 (inactive)
same,normalized growth,[2],0.996 (inactive)
same,normalized growth,[3],0.989 (inactive)
same,normalized growth,[4],0.999 (inactive)
same,normalized growth,[5],0.995 (inactive)
same,normalized growth,[6],0.997 (inactive)
same,normalized growth,[7],1 (inactive)
same,normalized growth,[8],0.988 (inactive)
same,normalized growth,[9],0.992 (inactive)
same,normalized growth,[10],0.986 (inactive)
same,normalized growth,[11],0.888 (inactive)
same,normalized growth,[12],0.998 (inactive)
same,normalized growth,[13],1 (inactive)
same,normalized growth,[14],0.986 (inactive)
same,normalized growth,[15],0.895 (inactive)
same,normalized growth,[16],0.82 (inactive)
same,normalized growth,[17],0.895 (inactive)
same,normalized growth,[18],0.991 (inactive)
same,normalized growth,[19],0.992 (inactive)
same,normalized growth,[20],0.998 (inactive)
same,normalized growth,[21],0.732 (active)
same,normalized growth,"locus YFR028C, strain CDC14, active compounds read low",0.991 (inactive)
same,normalized growth,[22],0.893 (inactive)
same,normalized growth,[23],0.93 (inactive)
same,normalized growth,[24],0.397 (active)
same,normalized growth,[25],0.462 (active)
same,normalized growth,[26],0.647 (inactive)
same,normalized growth,[27],0.793 (inactive)
same,normalized growth,[28],0.728 (inactive)
same,normalized growth,[29],1 (inactive)
same,normalized growth,[30],0.8 (inactive)
same,normalized growth,[31],1 (inactive)
same,normalized growth,[32],0.801 (inactive)
same,normalized growth,[33],0.99 (inactive)
same,normalized growth,[34],0.783 (inactive)
same,normalized growth,[35],0.804 (inactive)
same,normalized growth,[36],0.906 (inactive)
same,normalized growth,[37],0.911 (inactive)
same,normalized growth,[38],0.9 (inactive)
same,normalized growth,[39],0.98 (inactive)
same,normalized growth,[40],0.92 (inactive)
same,normalized growth,[41],0.885 (inactive)
same,normalized growth,[42],0.848 (inactive)
same,normalized growth,[43],0.763 (inactive)
same,normalized growth,[44],0.841 (inactive)
same,normalized growth,[45],0.995 (inactive)
same,normalized growth,[46],0.903 (inactive)
same,normalized growth,[47],0.982 (inactive)
same,normalized growth,[48],0.984 (inactive)
same,normalized growth,[49],0.837 (inactive)
same,normalized growth,[50],0.987 (inactive)
same,normalized growth,[51],0.908 (inactive)
same,normalized growth,[52],0.992 (inactive)
same,normalized growth,[53],0.986 (inactive)
same,normalized growth,[54],0.667 (inactive)
same,normalized growth,[55],0.99 (inactive)
same,normalized growth,[56],0.8 (inactive)
same,normalized growth,[57],0.507 (active)
same,normalized growth,[58],0.839 (inactive)
same,normalized growth,[59],0.879 (inactive)
same,normalized growth,[60],0.998 (inactive)
same,normalized growth,[61],0.868 (inactive)
same,normalized growth,[62],0.854 (inactive)
same,normalized growth,[63],0.855 (inactive)
same,normalized growth,[64],0.988 (inactive)
same,normalized growth,[65],0.879 (inactive)
same,normalized growth,[66],0.995 (inactive)
same,normalized growth,"locus YPR106W, strain ISR1, active compounds read low",0.998 (inactive)
same,normalized growth,[67],0.992 (inactive)
same,normalized growth,[68],0.994 (inactive)
same,normalized growth,[69],0.994 (inactive)
CC1C/C(=N/Nc2ccc(Br)cc2)c2cc(Cl)ccc2S1 (stereo not given),normalized growth,[1],0.535 (active)
same,normalized growth,[2],0.485 (active)
same,normalized growth,[3],0.429 (active)
same,normalized growth,[4],0.497 (active)
same,normalized growth,[5],0.58 (active)
same,normalized growth,[6],0.525 (active)
same,normalized growth,[7],0.396 (active)
same,normalized growth,[8],0.458 (active)
same,normalized growth,[9],0.598 (active)
same,normalized growth,[10],0.546 (active)
same,normalized growth,[11],0.161 (active)
same,normalized growth,[12],0.703 (active)
same,normalized growth,[13],0.333 (active)
same,normalized growth,[14],0.931 (inactive)
same,normalized growth,[15],0.146 (active)
same,normalized growth,[16],0.166 (active)
same,normalized growth,[17],0.213 (active)
same,normalized growth,[18],0.434 (active)
same,normalized growth,[19],0.404 (active)
same,normalized growth,[20],0.433 (active)
same,normalized growth,[21],0.124 (active)
same,normalized growth,[22],0.187 (active)
same,normalized growth,[23],0.215 (active)
same,normalized growth,[24],0.125 (active)
same,normalized growth,[25],0.193 (active)
same,normalized growth,[26],0.192 (active)
same,normalized growth,[27],0.277 (active)
same,normalized growth,[28],0.0907 (active)
same,normalized growth,[29],0.409 (active)
same,normalized growth,[30],0.15 (active)
same,normalized growth,[31],0.318 (active)
same,normalized growth,[32],0.168 (active)
same,normalized growth,[33],0.343 (active)
same,normalized growth,[34],0.117 (active)
same,normalized growth,[35],0.224 (active)
same,normalized growth,[36],0.198 (active)
same,normalized growth,[37],0.185 (active)
same,normalized growth,[38],0.187 (active)
same,normalized growth,[39],0.498 (active)
same,normalized growth,[40],0.182 (active)
same,normalized growth,[41],0.235 (active)
same,normalized growth,[42],0.128 (active)
same,normalized growth,[43],0.0605 (active)
same,normalized growth,[44],0.151 (active)
same,normalized growth,[45],0.644 (active)
same,normalized growth,[46],0.163 (active)
same,normalized growth,[47],0.519 (active)
same,normalized growth,[48],0.265 (active)
same,normalized growth,[49],0.141 (active)
same,normalized growth,[50],0.383 (active)
same,normalized growth,[51],0.194 (active)
same,normalized growth,[52],0.624 (active)
same,normalized growth,[53],0.369 (active)
same,normalized growth,[54],0.114 (active)
same,normalized growth,[55],0.529 (active)
same,normalized growth,[56],0.158 (active)
same,normalized growth,[57],0.12 (active)
same,normalized growth,[58],0.158 (active)
same,normalized growth,[59],0.187 (active)
same,normalized growth,[60],0.303 (active)
same,normalized growth,[61],0.147 (active)
same,normalized growth,[62],0.126 (active)
same,normalized growth,[63],0.131 (active)
same,normalized growth,[64],0.385 (active)
same,normalized growth,[65],0.208 (active)
same,normalized growth,[66],0.41 (active)
same,normalized growth,[67],0.9 (inactive)
same,normalized growth,[68],0.545 (active)
same,normalized growth,[69],0.644 (active)
